Screening data deposited in PubChem by National Center for Advancing Translational Sciences (NCATS).
MBNL1 CUG block: qHTS Assay for Inhibitors of MBNL1-poly(CUG) RNA binding; actives 0.036% (n = 280,000); AID 2675, 2010; Muscleblind-like protein 1 (Homo sapiens), Q9NR56; TR-FRET MBNL1-His/biotin-(CUG)12 binding, 665/545 ratio; Potency, µM (titrated, usually from 57.5 µM), for inactives: at the top dose activity change, negative = inhibition, usual class: inhibitors; active = well fitted inhibition curve with a large enough effect in the signal ratio, with a control signal flat, not every such curve was filed as active; inconclusive = small, poorly fitted or top-dose-only effect, or effect the other way, or a change in a side signal; inactive = no such curve, though single readings can be large or run the other way; the % refers to the signal ratio; note: potency is the fitted concentration of half-maximal effect; % is set by controls: 0 for no effect and ±100 for the full control effect
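Ratiometric TR-FRET (665 over 545 nm, excitation 340 nm) tracks disruption of MBNL1-His/biotin-(CUG)12 complex after 60 min at room temperature, with compounds at 92 nM to 58 uM final.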
uPA generation: qHTS for Inhibitors of Cell Surface uPA Generation; actives 0.31% (n = 330,000); Potency, µM (titrated, usually from 38.3 µM), for the others: top-dose activity change, negative = inhibition, usual class: inhibitors; cell surface uPA generation assay, qHTS; active = well fitted inhibition curve with a large enough effect; inconclusive = small, poorly fitted or top-dose-only effect; inactive = no such curve, though single readings can be large or run the other way; tested in mouse RAW 264.7 cells; note: potency is the fitted concentration of half-maximal effect; % is set by controls: 0 for no effect and ±100 for the full control effect; nearly all actives have a fitted effect of over 55% in size
CtBP-E1A blk: qHTS Assay for Inhibitors of the CtBP/E1A Interaction; AlphaScreen GST-E1A/His-CtBP binding, 1536-well; active compounds read low; activity change, % (no concentration beside the values); actives 0.49% (n = 340,000); AID 651724, 2012; note: % is set by controls: 0 for no effect and ±100 for the full control effect
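GST-E1A and His-tagged CtBP (125 nM each as 5X stock) were preincubated with pin-transferred compound for 2 h at 37 °C in the dark, then glutathione donor and nickel acceptor beads were added for 1 h before AlphaScreen reading.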
Mito fusion yeast: qHTS Assay for Small Molecule Inhibitors of Mitochondrial Division or Activators of Mitochondrial Fusion. Potency, µM (doses to about 46.1 µM), inactives show top-dose growth rescue (activation), actives largely listed as activators. actives 0.23% (n = 320,000). AID 485298, 2010. S. cerevisiae fusion-defective mutant growth rescue, CellTiterGlo 48 h; active = well fitted activation curve with a large enough effect; inconclusive = small, poorly fitted or top-dose-only effect; inactive = no such curve, though single readings can be large or run the other way; note: potency is the fitted concentration of half-maximal effect; % of control where 0% means no effect; nearly all actives have a fitted effect of over 45% in size
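Yeast fusion mutant, YPEG (non-fermentable carbon), compound, 48 h at 37C non-permissive; CellTiterGlo added, 10 min RT, luminescence read. Rescued growth = division inhibition.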
Six1-Eya2 inh: qHTS Assay for Inhibitors of the Six1/Eya2 Interaction. actives 0.56% (n = 360,000). AlphaScreen GST-Six1/His-Eya2 binding, biochemical; active compounds read low. Homeobox protein SIX1 (Homo sapiens) + Protein phosphatase EYA2 (Homo sapiens), …. activity change, % (concentration not given with the values); note: % is set by controls: 0 for no effect and ±100 for the full control effect
Target sequence (O00167 whole entry, looked up): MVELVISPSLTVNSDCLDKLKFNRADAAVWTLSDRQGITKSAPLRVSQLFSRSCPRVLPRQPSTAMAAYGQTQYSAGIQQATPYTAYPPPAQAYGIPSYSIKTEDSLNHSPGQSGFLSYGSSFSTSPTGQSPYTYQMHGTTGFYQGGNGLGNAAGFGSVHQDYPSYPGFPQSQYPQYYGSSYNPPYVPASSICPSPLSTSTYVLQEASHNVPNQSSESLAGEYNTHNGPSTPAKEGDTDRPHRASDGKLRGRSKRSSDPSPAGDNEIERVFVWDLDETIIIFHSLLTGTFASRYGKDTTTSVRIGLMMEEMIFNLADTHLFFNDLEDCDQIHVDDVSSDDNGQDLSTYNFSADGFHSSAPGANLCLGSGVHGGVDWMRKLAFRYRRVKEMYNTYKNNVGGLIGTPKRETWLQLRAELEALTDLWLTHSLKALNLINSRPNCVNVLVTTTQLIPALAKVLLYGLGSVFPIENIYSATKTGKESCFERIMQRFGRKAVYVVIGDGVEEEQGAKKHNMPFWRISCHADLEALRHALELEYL
Target sequence (Q15475 whole entry, looked up): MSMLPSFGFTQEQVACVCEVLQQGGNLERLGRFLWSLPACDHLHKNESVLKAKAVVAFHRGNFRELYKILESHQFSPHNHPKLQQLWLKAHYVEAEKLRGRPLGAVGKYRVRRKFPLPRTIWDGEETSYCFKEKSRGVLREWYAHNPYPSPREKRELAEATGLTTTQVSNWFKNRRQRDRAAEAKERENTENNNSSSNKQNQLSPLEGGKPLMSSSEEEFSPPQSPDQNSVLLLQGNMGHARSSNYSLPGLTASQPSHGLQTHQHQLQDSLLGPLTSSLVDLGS
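GST-Six1 + His-Eya2 (5X stock: 250/500 nM); Tris pH 8.0, 300 mM NaCl, 0.05% BSA, 0.02% Tween 20; GSH donor/Ni acceptor beads; 1 h 37 °C dark; AlphaScreen readout.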
* = called active by the depositor; ? = inconclusive; nt = not tested or not shown; ! = not active in a repeat; [ ] = another dose, or the depositor's remark. The list is not random: actives were taken first. Their share in the collection is about 1.1%. Cut-off read from the data, not from the text of the source, unless noted: active = activity change below about -65%; inconclusive = mostly about -30% to -63%; inactive = weaker than that.

SMILES	MBNL1 CUG block	uPA generation	CtBP-E1A blk	Mito fusion yeast	Six1-Eya2 inh
CC(=NNC(=S)Nc1ccccc1Cl)c1ccccn1	nt	-10%	-66*	nt	-90*
COc1ccc(Nc2nc(-c3c(C)nc4ncccn34)cs2)cc1	?	-116%	nt	17%	?
O=C(Nc1nc(-c2ccccc2)cs1)C1c2ccccc2Oc2ccccc21	2%	8%	0	3%	-2
COc1cccc(-c2cc(CNC(=O)[C@H]3O[C@@H](n4ccc(=O)[nH]c4=O)[C@H](O)[C@@H]3O)no2)c1	nt	nt	4	nt	4
O=[N+]([O-])c1ccc(O)c(/C=N/Nc2ccc(Cl)nn2)c1	?	-10%	-91*	-7%	-82*
CC(C)CN(C(=O)CCNC(=O)c1ccc(Cl)cc1)C1CCS(=O)(=O)C1 (stereo not given)	nt	1%	2	nt	-1
O=C(N/N=C/c1cc(Cl)cc([N+](=O)[O-])c1O)c1ccccc1NS(=O)(=O)c1cccs1	-8%	4%	-1	1%	-77*
Cc1c(/C=N/NC(=O)c2ccccc2O)c2ccccn2c1C(=O)c1ccc(F)cc1	-8%	-18%	2	12%	?
Cn1cccc1/C=C1\SC(=S)N(NC(=O)c2ccccc2Cl)C1=O	?	8%	?	?	-72*
Clc1ccc(C(Cn2ccnc2)OCc2c(Cl)cccc2Cl)c(Cl)c1 (stereo not given)	nt	-19%	-11	6.3µM*	-3
Cn1ccnc1/C(=N\NC(=O)c1ccccc1)c1cccc([N+](=O)[O-])c1	?	-4%	-1	5%	-4
CCN1CCN(C(=O)c2cc(-c3ccc(Cl)s3)nc3ccccc23)CC1	132%	-20%	-1	-17%	-3
Cc1nc2ncccn2c1-c1csc(Nc2ccccc2)n1	?	-12%	7	7%	-80*
COc1cc([N+](=O)[O-])cc2sc(NC(C)=O)nc12	?	10µM*	nt	-1%	-7
COc1ccc(C(CCN2CCCC(C)C2)c2c(OC)cc(OC)c3c(-c4ccccc4)cc(=O)oc23)cc1 (stereo not given)	16%	?	-10	-30%	-13
CCCCn1nnnc1C1(C)CCC(=O)N1CCOC (stereo not given)	nt	nt	0	nt	-6
O=C(c1ccc(Cl)c(S(=O)(=O)N2CCOCC2)c1)N(Cc1ccco1)Cc1cccs1	nt	1.1µM*	-4	-3%	-7
COc1cc(N=Nc2ccccc2C(=O)O)ccc1O	?	0%	nt	-18%	-21
COc1cccc(/C=N/Nc2ccccc2C(=O)O)c1O	8%	-20%	-10	10%	-5
CNc1ccc(-c2cccc([N+](=O)[O-])c2)cn1	nt	nt	0	nt	-16
COc1ccc(OC)c(NC(=O)CSc2nc3n[nH]c(C)c3c(=N)n2-c2cccc(Cl)c2C)c1	1%	-9%	-17	6.3µM*	-9
Cn1cnc2ncnn2c1=S	nt	nt	4	nt	-1
Cc1c(CN2CCCC(C(=O)Nc3cccc(-n4cccn4)c3)C2)cnn1C (stereo not given)	1%	7.9µM*	nt	2%	-2
CCOc1ccc(C(=O)N/N=C(\c2ccccc2)c2ccccn2)cc1	19%	-10%	-67*	-5%	?
CC(C(O)c1ccc(O)cc1)N1CCC(Cc2ccccc2)CC1 (stereo not given)	0%	-15%	-3	16µM*!	-2
SMILES	MBNL1 CUG block	uPA generation	CtBP-E1A blk	Mito fusion yeast	Six1-Eya2 inh
CN=c1scc(-c2ccccc2F)n1/N=C/c1ccc(O)c(O)c1O	?	-12%	?	-4%	-75*
COCCCN=C1NN=C(c2cc(C)n(-c3ccccc3F)c2C)CS1	nt	6.3µM*	-3	-9%	-17
CN(C)c1ccc(/C=C2\C(=O)Nc3ccccc32)cc1	?	nt	nt	13µM*	nt
O=C(Nc1nc(-c2ccccn2)cs1)c1cc(S(=O)(=O)N2CCOCC2)ccc1F	nt	10µM*	?	-4%	-90*
COc1ccc(/C=C/C(=O)NCC(=O)N/N=C/c2cc(Br)ccc2OC)cc1	13%	-11%	7	5%	-3
Cc1cc2c(s1)c1c(C)nn(Cc3ccc(F)cc3)c(=O)c1n2C	nt	nt	nt	4%	nt
Cc1ccc(-c2ccc(/C=N\NC(=O)c3cc4c(ccc5ccccc54)o3)o2)cc1[N+](=O)[O-]	5%	7%	3	-1%	-2
CCOc1ccc(NC(=O)CN(c2ccc(CC)cc2)S(=O)(=O)c2c(C)noc2C)cc1	nt	nt	nt	5%	nt
CCOC(=O)C1=C(C)NC2=C(C(=O)CC(c3ccc(OC)c(OC)c3)C2)C1c1ccc(C)o1 (stereo not given)	17%	-1%	-4	0%	-15
Cn1nnnc1Sc1ncnc2scc(-c3ccc(C(F)(F)F)cc3)c12	nt	?	nt	3%	nt
Cc1nn(CC(=O)N/N=C/c2cccs2)c(C)c1[N+](=O)[O-]	8%	0%	-6	-2%	-5
Cc1ccc(N)c([N+](=O)[O-])c1	nt	5%	1	-6%	2
CCN(CC(=O)Nc1cccc(OC)c1)C(=O)C1CC(=O)N(Cc2ccccc2Cl)C1 (stereo not given)	nt	nt	-11	nt	6
COc1ccc(S(=O)(=O)NC(=O)C2(C)CCN2C(=O)CC2CCCC2)cc1 (stereo not given)	nt	nt	1	nt	0
COc1ccccc1NC(=S)N/N=C/c1ccc(O)cc1	-2%	-5%	-16	0%	?
Cc1nc2ccc(C(=O)N/N=C/c3cc([N+](=O)[O-])ccc3O)cc2[nH]1	18%	4%	-92*	-10%	-92*
COc1ccc(/C=N/Nc2nc(-c3cccnc3)nc3ccccc23)cc1OC	?	-1%	0	-3%	8
CCOc1cc(/C=N/NC(=O)c2ccccc2OCc2ccc(F)cc2)ccc1O	nt	-16%	?	-1%	-27
O=[N+]([O-])c1cc(/C=N/Nc2nc3ccccc3[nH]2)c(O)cc1O	?	-13%	-99*	-3%	-97*
O=C(NN1C(=O)/C(=C/c2cccs2)SC1=S)c1ccncc1	?	-7%	-72*	9%	-70*
CCC(C)(C)NC(=O)C(c1ccc(C)o1)N(Cc1ccc2c(c1)OCO2)C(=O)c1snc(C(N)=O)c1N (stereo not given)	2%	6%	-11	-2%	0
COc1ccccc1N1CCN(C(=O)c2ccc3ncsc3c2)CC1	nt	-11%	-12	nt	3
CC(C)(Oc1ccc(Cl)cc1)C(=O)N1CCN(c2ccccn2)CC1	1%	-2%	3	14µM*	0
COc1ccccc1Nc1nc(-c2c(C)nc3ncccn23)cs1	21%	-2%	-92*	13%	-85*
CC(Sc1nnc(NC2CCCCC2)s1)C(=O)Nc1ccc2c(c1)C(=O)c1ccccc1C2=O (stereo not given)	?	-6%	0	?	-75*
COC(=O)c1ccccc1NC(=O)COC(=O)c1ccccc1N=Nc1ccc(N(C)C)cc1	nt	-5%	?	-4%	?
CC1C(=O)N(Cc2cn(CCC3OCCO3)nn2)CCS(=O)(=O)N1Cc1ccc(-c2ccc(Cl)c(Cl)c2)cc1 (stereo not given)	nt	nt	-5	nt	1
COc1ccc([C@]23Cc4cc(OC)c(OC)cc4C(O2)c2c(c4ccccc4oc2=O)O3)cc1	12%[11.5 µM]	nt	nt	-7%[9.22 µM]	nt
